Results taken from PubChem BioAssay (NCI).
This is part of a sample that, as a whole, favours compounds with a hit. Of some 83,000 tested, about 20% had one in any assay.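 Cell lines were cultured in 96-well plates, exposed to a single compound concentration, and assessed for percent growth 48 hours later.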 A number with no mark means an inactive call. Activity calls are given as the source filed them.

Test system: SNB-19 CNS
Assay: NCI-60 one-dose screen, 48 h (100 = growth as untreated, 0 = no growth, -100 = all killed)
Details: 10 µM unless noted
Description: Growth inhibition of the SNB-19 human tumor cell line is measured as a screen for anti-cancer activity. Cells are grown in 96 well plates and exposed to the test compound for 48 hours. Compounds are tested at a single concentration, which is 10^-5 M for most compounds. The reported endpoint is percent growth (GI% or GIPRCNT), where numbers from 0 - 100% represent growth inhibition, and numbers from -100% - 0 represent cell death. For example, a value of 40 represents 60% growth inhibition. A value of 0 means no net growth occurred over the course of the experiment. A value of -40 indicates 40% of cells at the beginning of the experiment died by the end of the experiment. A value of -100 means all cells are dead at the end of the experiment.
NCI-60 Human Tumor Cell Lines Screen was performed using the standard one-dose NCI protocol, which is described in more detail at https://dtp.cancer.gov/discovery_development/nci-60/default.htm.
Compounds with GIPRCNT values below 10 were considered active. Activity score was based on GIPRCNT using the following formula: […]
Score is 0 for GIPRCNT values of 100 or above, 50 for GIPRCNT values of 0, and 100 for GIPRCNT values of -100.

Structure (SMILES)	growth
OC1(c2ccccc2F)c2ccccc2C2=NCCN21 (stereo not given)	108%
COc1ccc(/C=C(/C(=O)N2CCCC2)c2cc(OC)c(OC)c(OC)c2)cc1N	44.4%
ClCCN(CCCl)c1nc(Cl)c(C2CC(c3ccccc3)=NN2c2ccccc2)s1 (stereo not given)	79.9%
O=CC(Br)C(Br)c1ccccc1 (stereo not given)	96%
NC(=O)OCC(CO)(c1ccccc1)c1ccccc1	108%
c1ccc(-c2ccc3ccccc3[o+]2)cc1	93.3%
CC(=O)O[C@H]1CC[C@H]2[C@@H]3CC[C@H]4CC=C(C)C[C@]4(C)[C@H]3CC[C@]12C	101%
C/C(=C\c1cc(C(F)(F)F)n(-c2ccc(N)cc2)n1)[C@@H]1C[C@@H]2O[C@]2(C)CCC[C@H](C)[C@H](O)[C@@H](C)C(=O)C(C)(C)[C@@H](O)CC(=O)O1	21.1%
COc1cc(C2CC(=O)Nc3nc(N)[se]c32)cc(OC)c1OC (stereo not given)	52.1%
N#C[Se]CCCNS(=O)(=O)C1CC2C=CC1C2 (stereo not given)	-42.3% (active)
CC(C)OC(=S)[S-].[Au+].c1ccc([PH+](c2ccccc2)c2ccccc2)cc1	25.1%
CC1=C(SCCC(=O)OCC(=O)NCCC[Te]c2ccccc2)C(=O)c2ccccc2C1=O	9.54% (active)
ClCCN(CCCl)c1nc(Cl)c(C2CC(c3ccc(Cl)cc3)=NN2c2cc(Cl)cc(Cl)c2)s1 (stereo not given)	88.1%
CC(C)(C)N(Cc1ccccc1)N=O	97%
COC(C)(C)CCC[C@H](C)C/C=C/C(C)=C/C(=O)OC(C)C	109%
CCOc1cc(/C=N\Nc2nnc(C)n2N)c(C)cc1N(CCCl)CCCl	14.2%
ClCCN(CCCl)C(c1ccccc1)c1ccc(Cl)cc1 (stereo not given)	81.6%
Cc1cc(C)nc(C)c1.[Cl][Hg][Cl]	104%
COc1ccc(C(=O)c2ccc([As]=O)cc2)cc1 (stereo not given)	-81.4% (active)
N#CC(C#N)=Cc1ccc2ccccc2c1	106%

Structure (SMILES)	growth
CC[C@H](C)[C@H](NC(=O)Nc1ccccc1)C(=O)N(C)[C@H](C[C@@H](OC(C)=O)c1nc(C(=O)N[C@@H](Cc2ccccc2)C[C@H](C)C(=O)OC)cs1)C(C)C	45%
CC[C@@]1(C2O[C@@H](C3O[C@@](O)(CC)[C@H](C)C[C@@H]3C)C[C@@H]2C)CC[C@H]([C@]2(C)CCC3(C[C@H](O)[C@@H](C)[C@@H]([C@H](C)[C@@H](OC)[C@H](C)C(=O)O)O3)O2)O1 (stereo not given in full)	31.1%
CC(=O)O[C@H]1C[C@H](O[C@H]2[C@@H](O)C[C@H](O[C@H]3[C@@H](O)C[C@H](O[C@H]4CC[C@@]5(C)C(CCC6C5C[C@@H](O)[C@]5(C)[C@@H](C7=CC(=O)OC7)CC[C@]65O)C4)O[C@@H]3C)O[C@@H]2C)O[C@H](C)[C@H]1O[C@@H]1O[C@H](CO)[C@@H](O)[C@H](O)[C@H]1O (stereo not given in full)	-100% (active)
CC1(C)N=C(N)N=C(N)N1c1cccc(C(=O)Nc2cccc(S(=O)(=O)F)c2)c1	97.3%
COc1cc(NCCCCCN=C(N)N)c2ncccc2c1	37.5%
O1[As]2O[As]3O[As]1O[As](O2)O3	-2.55% (active)
C[C@]12CC[C@H](OC3OC(O)C(O)C(O)C3O)C=C1CCC1C2CC[C@]2(C)[C@@H](c3ccc(=O)oc3)CC[C@]12O (stereo not given in full)	-98.8% (active)
CC(=O)O[C@@H]1C2=C(C)C3(CC3)[C@@](C)(O)C(=O)C2=C[C@@]1(C)CO	7.37% (active)
CC(N)Cc1ccc(O)cc1 (stereo not given)	114%
Cc1cc(NC(=O)NCCOc2ccc(N3C(N)=NC(N)=NC3(C)C)cc2Cl)ccc1S(=O)(=O)F	51.5%
CC(/C=N/N=C(N)N)=N\N=C(N)N	78.1%
CC(=O)C1C(=O)N(C)C(=O)N(C)C1=O	110%
FC(F)=C(F)c1ccccc1	103%
CCC(CC)(c1ccccc1)C(OC(N)=O)c1ccccc1 (stereo not given)	88.1%
Cc1cc(NC(=O)/C=C/c2ccc([N+](=O)[O-])cc2)ccc1S(=O)(=O)F	109%
CC(=O)[O][Hg][c]1nc2c(c(=O)n(C)c(=O)n2C)n1C	98.2%
COc1cc[c]([Hg][Cl])cc1	28.6%
O=C(O)c1cccc(CCl)c1	114%
CCCC(C)(C)c1ccc2c(c1)OC(C)(C)[C@@H]1CC=C(C)C[C@@H]21	103%
C1CNC2CCCC2C1 (stereo not given)	111%
